From ChEMBL document CHEMBL3988442, “University of Dundee, Small-Polar-MMV Screening Library” (2021)
About 440 (0.52%) of roughly 85,000 compounds showed an effect of 50% or more. For the sample, strong results were picked, then their nearest neighbours and some compounds at random.

Assay: In vitro enzyme assay to detect hydrolysis of chlorophenol red-beta-D-[…] directly proportional to the number of Toxoplasma stably expressing beta-galactosidase
Type: functional, organism-based, Toxoplasma gondii
Set-up: scale not given: in the data most compounds retested in dose-response had high values

SMILES	Percent Effect (50 µM) [%]	Percent Effect (10 µM) [%]
CCN1C[C@H]2CCN(C(C)=O)CC[C@H]2S1(=O)=O		-1.674
CCc1ccc(NC(=O)C(C)Nc2cccc3c2OCCO3)cc1 (stereo not given)		82.59
Cc1cc(C(=O)Nc2ccc3c(c2)CC(=O)N3)c(C)o1	62.73	
NCc1ccccc1OC(F)(F)F	14.39	
CCc1nnsc1C(=O)N1CCc2sccc2C1	-20.28	
O=C(O)C(F)(F)F.O=C([C@@H]1CCO[C@@H]2CCN(Cc3cccs3)C[C@H]21)N1CCCCO1		-10.74
CCSc1cc(CN)ccn1	-10.09	
CN(C1CCCCC1)S(=O)(=O)N1CCNCC1	5.411	
COc1ccc(C(C)N(C)Cc2c(C(C)(C)C)[nH]c3ncccc23)cc1 (stereo not given)		-0.9197
COc1cc(OC)cc(N2CC(N)CC2=O)c1 (stereo not given)	17.36	
CCC(C)N(CC(=O)OC)Cc1nccn1C (stereo not given)	1.211	
CCN(CCO)Cc1ccc(Br)c2cccnc12		72.7
COc1ccccc1NC(=O)CC#N	50.64	
Cc1n[nH]c(SCC(=O)NC2CCCCC2)n1	32.19	
CN(C)C1CCN(S(=O)(=O)c2ncn(C)c2Cl)CC1	-2.885	
CCn1c(NCc2ccc(OC)cc2)nc2c(C)nn(C)c2c1=O		69.56
CN(C)CCCNCCC(c1ccccc1)C1CCOC(C)(C)C1.O=C(O)C(=O)O (stereo not given)		13.16
COc1cc(-c2cnnc(NCCCOC(C)C)n2)cc(OC)c1OC		4.137

SMILES	Percent Effect (50 µM) [%]	Percent Effect (10 µM) [%]
CO[C@H]1[C@@H]2CC[C@H]1CN(c1nc(C)nc3sccc13)C2		8.834
NCc1cccc(OCC(F)F)c1	-2.735	
CCc1noc(CC)c1CNC(=O)Nc1ncnn1C	67.97	
O=C(C(O)c1ccccc1)N(CCO)Cc1ccsc1 (stereo not given)	11.77	
Nc1ncc2c(n1)CN(C1CCCC1)C2=O		17.83
Cc1cc(NC(=O)c2ccc(S(C)(=O)=O)cc2)no1	1.537	
CCS(=O)(=O)c1cccc(CN)c1	21.69	
Cc1cc(C)nc(NC(=O)NC2CCC(O)CC2)c1 (stereo not given)	31.49	
CC(=O)N[C@H]1CCO[C@@H](c2cccc(NC(=O)c3cccc(F)c3)c2)C1		20.53
Cc1nn(C)c2c(=O)n(C(C)C)c(NCCc3ccccc3)nc12		81.01
CCNS(=O)(=O)c1csc(C(=O)Nc2cc(C)on2)c1	60.53	
O=C1COc2ccc(S(=O)(=O)N3CCOCC3)c3c2N1CCC3		-24.36
Cc1nn(C)c2c(N3CCCC3)nc(C3CC3)nc12		10.42
C(Cc1noc(C2CNC2)n1)OCC1CC1	84.88	
CN(CCN1CCCC1=O)C(=O)c1ncccc1Br	-6.361	
C[C@H](N)c1ccc(F)cc1OC(F)F	1.744	
Cn1cncc1C(N)CO (stereo not given)	-9.765	
